Experiment in all cases: universal protein binding microarray (PBM); transcription factors of Arabidopsis thaliana; high values mean tight binding
One test deals with T1, GST-ANAC092(1-176) (Arabidopsis thaliana, UniProt Q9FKA0 1-176).
T1 sequence: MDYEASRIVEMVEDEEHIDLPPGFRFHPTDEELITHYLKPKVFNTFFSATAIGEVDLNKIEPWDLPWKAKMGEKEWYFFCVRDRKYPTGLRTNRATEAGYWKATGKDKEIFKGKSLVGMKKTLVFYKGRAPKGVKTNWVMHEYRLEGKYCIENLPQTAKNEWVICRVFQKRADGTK
As to conditions: protein: recombinant; tags: GST; chain copies: 2; dsDNA, one strand shown. A digest of the protocol:
(§1)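 Binding is expressed as the normalised enrichment score (E-score). Proteins carrying a GST tag, whether NAC-domain, full-length or DNA-binding-domain forms, were induced in cells, and zinc acetate was added for zinc-finger proteins. After purification on glutathione–Sepharose 4B and quantification by A280 or anti-GST western blot, each was applied in duplicate at 200 to 500 nM final to custom all-10-mer Agilent 4 × 180K arrays made double-stranded by primer extension. Gapped and ungapped 8-mers were scored.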

The next test concerns the target GST-NTL6(1-168) (Arabidopsis thaliana, UniProt Q9SCK6 1-168). As to conditions: protein: recombinant; tags: GST; chain copies: 2; dsDNA, one strand shown. A digest of the protocol: as §1
Another test has as its target T2, GST-ANAC019 NAC domain (Arabidopsis thaliana, UniProt Q9C932 14-162).
T2 sequence: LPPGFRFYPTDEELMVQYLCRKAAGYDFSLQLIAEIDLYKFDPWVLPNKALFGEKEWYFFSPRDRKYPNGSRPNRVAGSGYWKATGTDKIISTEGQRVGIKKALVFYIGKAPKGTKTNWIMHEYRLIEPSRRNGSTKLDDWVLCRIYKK
As to conditions: protein: recombinant; tags: GST; chain copies: 2; dsDNA, one strand shown. A digest of the protocol: as §1

The target in a further test is T3, GST-ANAC055(1-171) (Arabidopsis thaliana, UniProt Q9LDY8 1-171).
T3 sequence: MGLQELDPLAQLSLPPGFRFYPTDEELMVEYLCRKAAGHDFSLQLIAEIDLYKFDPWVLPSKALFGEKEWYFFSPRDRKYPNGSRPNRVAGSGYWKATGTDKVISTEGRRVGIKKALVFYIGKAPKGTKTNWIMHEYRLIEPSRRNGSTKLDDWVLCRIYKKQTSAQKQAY
As to conditions: protein: recombinant; tags: GST; chain copies: 2; dsDNA, one strand shown. The method in brief:
as §1

For the next test, the target named is T4, GST-ATAF1 NAC domain (Arabidopsis thaliana, UniProt Q39013 7-158).
T4 sequence: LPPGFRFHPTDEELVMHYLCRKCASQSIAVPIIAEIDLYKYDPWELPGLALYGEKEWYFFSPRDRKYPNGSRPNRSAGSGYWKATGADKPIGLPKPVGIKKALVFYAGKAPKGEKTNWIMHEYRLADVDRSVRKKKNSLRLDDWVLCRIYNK
As to conditions: protein: recombinant; tags: GST; chain copies: 2; dsDNA, one strand shown. The method in brief:
as §1

The target in test [1] is T5, GST-ANAC092(1-285) full length (Arabidopsis thaliana, UniProt Q9FKA0 1-285).
T5 sequence: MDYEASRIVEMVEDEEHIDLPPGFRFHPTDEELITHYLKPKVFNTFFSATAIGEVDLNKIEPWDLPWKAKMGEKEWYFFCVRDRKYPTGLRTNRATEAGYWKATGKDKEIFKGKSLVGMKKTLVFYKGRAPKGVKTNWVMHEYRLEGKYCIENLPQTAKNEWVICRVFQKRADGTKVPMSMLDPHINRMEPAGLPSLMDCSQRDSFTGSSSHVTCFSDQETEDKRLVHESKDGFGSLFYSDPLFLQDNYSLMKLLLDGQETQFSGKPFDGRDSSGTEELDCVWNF
The note with it: protein: recombinant; tags: GST; chain copies: 2; dsDNA, one strand shown. The method in brief:
as §1

A further test has as its target T6, GST-NAP(1-166) (Arabidopsis thaliana, UniProt O49255 1-166).
T6 sequence: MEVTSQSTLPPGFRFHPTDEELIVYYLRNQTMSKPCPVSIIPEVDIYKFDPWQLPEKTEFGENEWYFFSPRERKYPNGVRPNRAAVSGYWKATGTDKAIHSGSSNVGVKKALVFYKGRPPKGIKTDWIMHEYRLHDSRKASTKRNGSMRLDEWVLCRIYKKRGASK
As to conditions: protein: recombinant; tags: GST; chain copies: 2; dsDNA, one strand shown. A digest of the protocol:
as §1

Another test has as its target T7, GST-NST2(1-184) (Arabidopsis thaliana, UniProt Q9M274 1-184).
T7 sequence: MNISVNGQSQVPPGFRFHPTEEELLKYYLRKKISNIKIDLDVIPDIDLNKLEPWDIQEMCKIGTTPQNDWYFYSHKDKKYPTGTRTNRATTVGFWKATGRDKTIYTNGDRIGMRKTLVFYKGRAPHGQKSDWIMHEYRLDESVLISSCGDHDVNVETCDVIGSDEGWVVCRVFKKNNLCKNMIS
The note with it: protein: recombinant; tags: GST; chain copies: 2; dsDNA, one strand shown. A digest of the protocol: as §1

A further test deals with T8, GST-NTL8 NAC domain (Arabidopsis thaliana, UniProt Q9XIN7 14-156).
T8 sequence: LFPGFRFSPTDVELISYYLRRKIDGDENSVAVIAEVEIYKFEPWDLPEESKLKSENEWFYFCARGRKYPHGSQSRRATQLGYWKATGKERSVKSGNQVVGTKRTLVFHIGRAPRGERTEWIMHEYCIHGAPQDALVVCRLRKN
The note with it: protein: recombinant; tags: GST; chain copies: 2; dsDNA, one strand shown. The method in brief:
as §1

For another test, the target named is T9, GST-SND1(1-203) (Arabidopsis thaliana, UniProt Q9LPI7 1-203).
T9 sequence: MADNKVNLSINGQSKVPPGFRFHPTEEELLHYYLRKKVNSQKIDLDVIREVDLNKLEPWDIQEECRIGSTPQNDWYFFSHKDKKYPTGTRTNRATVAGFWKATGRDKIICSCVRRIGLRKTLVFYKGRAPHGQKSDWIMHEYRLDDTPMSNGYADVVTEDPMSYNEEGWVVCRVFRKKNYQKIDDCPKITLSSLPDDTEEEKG
As to conditions: protein: recombinant; tags: GST; chain copies: 2; dsDNA, one strand shown. The method in brief:
as §1

A further test has as its target T10, GST-VND3 NAC domain (Arabidopsis thaliana, UniProt Q9FH59 12-162).
T10 sequence: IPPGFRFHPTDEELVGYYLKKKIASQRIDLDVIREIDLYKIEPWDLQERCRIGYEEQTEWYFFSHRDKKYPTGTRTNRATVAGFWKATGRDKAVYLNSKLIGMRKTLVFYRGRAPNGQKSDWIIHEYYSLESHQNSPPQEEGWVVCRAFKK
As to conditions: protein: recombinant; tags: GST; chain copies: 2; dsDNA, one strand shown. A digest of the protocol: as §1

A further test has as its target T11, GST-VND7 NAC domain (Arabidopsis thaliana, UniProt Q9C8W9 9-158).
T11 sequence: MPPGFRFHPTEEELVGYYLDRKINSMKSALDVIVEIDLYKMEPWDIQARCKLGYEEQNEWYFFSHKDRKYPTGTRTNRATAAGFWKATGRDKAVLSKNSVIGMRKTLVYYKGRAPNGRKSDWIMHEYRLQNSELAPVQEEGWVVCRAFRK
The note with it: protein: recombinant; tags: GST; chain copies: 2; dsDNA, one strand shown. The method in brief: as §1

For a further test, the target named is GST-WRKY1(266-371) (Arabidopsis thaliana, UniProt Q9SI37 266-371). The note with it: protein: recombinant; tags: GST; dsDNA, one strand shown. A digest of the protocol:
as §1

GST-NTL6(1-168), sequence (Q9SCK6 1-168): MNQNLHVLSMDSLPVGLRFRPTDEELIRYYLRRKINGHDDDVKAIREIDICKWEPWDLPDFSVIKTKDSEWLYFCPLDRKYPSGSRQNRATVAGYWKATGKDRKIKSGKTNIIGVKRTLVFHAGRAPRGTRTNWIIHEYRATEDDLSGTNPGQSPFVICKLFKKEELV
GST-WRKY1(266-371), sequence (Q9SI37 266-371): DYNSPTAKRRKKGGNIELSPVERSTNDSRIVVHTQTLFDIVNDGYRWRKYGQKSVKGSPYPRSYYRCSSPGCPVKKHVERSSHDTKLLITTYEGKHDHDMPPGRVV

For the sequence TTACGTAA, the binding signal with GST-ANAC092(1-176) turned out to be 0.476 E-score; with GST-NTL6(1-168), 0.171 E-score; with GST-ANAC019 NAC domain, 0.479 E-score; with GST-ANAC055(1-171), 0.478 E-score; in the test with GST-ATAF1 NAC domain it was 0.465 E-score; in test [1], 0.469 E-score. Moreover, the binding signal in the test with GST-NAP(1-166) is 0.484 E-score; with GST-NST2(1-184), 0.433 E-score; in the test with GST-NTL8 NAC domain, 0.411 E-score; with GST-SND1(1-203), 0.484 E-score; with GST-VND3 NAC domain, 0.483 E-score; with GST-VND7 NAC domain, 0.481 E-score. In the test with GST-WRKY1(266-371), the binding signal turned out to be 0.0521 E-score.
As for ATTACGTG, the binding signal with GST-ANAC092(1-176) was 0.457 E-score; in the test with GST-NTL6(1-168), 0.112 E-score; with GST-ANAC019 NAC domain, 0.468 E-score; with GST-ANAC055(1-171), 0.432 E-score; with GST-ATAF1 NAC domain, 0.372 E-score; in test [1], 0.462 E-score. Besides, the binding signal with GST-NAP(1-166) amounted to 0.419 E-score; with GST-NST2(1-184), 0.296 E-score; with GST-NTL8 NAC domain, 0.146 E-score; with GST-SND1(1-203), 0.252 E-score; with GST-VND3 NAC domain it was 0.446 E-score; with GST-VND7 NAC domain, 0.437 E-score. The binding signal with GST-WRKY1(266-371) was 0.127 E-score.
For the sequence ATTACGTA, the binding signal was 0.459 E-score with GST-ANAC092(1-176); 0.201 E-score in the test with GST-NTL6(1-168); 0.474 E-score with GST-ANAC019 NAC domain; 0.438 E-score in the test with GST-ANAC055(1-171); 0.404 E-score with GST-ATAF1 NAC domain; 0.449 E-score in test [1]. The binding signal with GST-NAP(1-166) was 0.47 E-score; in the test with GST-NST2(1-184), 0.331 E-score; in the test with GST-NTL8 NAC domain, 0.134 E-score; in the test with GST-SND1(1-203), 0.44 E-score; with GST-VND3 NAC domain it was 0.468 E-score; in the test with GST-VND7 NAC domain, 0.458 E-score. In addition, the binding signal in the test with GST-WRKY1(266-371) was 0.0642 E-score.
On to AATGCGTG, for which the binding signal was 0.434 E-score in the test with GST-ANAC092(1-176); 0.147 E-score with GST-NTL6(1-168); 0.324 E-score in the test with GST-ANAC019 NAC domain; 0.227 E-score in the test with GST-ANAC055(1-171); 0.271 E-score with GST-ATAF1 NAC domain; 0.44 E-score in [1]. The binding signal with GST-NAP(1-166) stood at 0.227 E-score; with GST-NST2(1-184) it was 0.243 E-score; with GST-SND1(1-203) it was 0.288 E-score; with GST-VND3 NAC domain it was 0.286 E-score; with GST-VND7 NAC domain, 0.254 E-score; with GST-WRKY1(266-371) it was 0.087 E-score.
Consider TGAAGAAA, for which the binding signal with GST-ANAC092(1-176) amounted to 0.188 E-score; in the test with GST-NTL6(1-168) it was 0.339 E-score; with GST-ANAC019 NAC domain, 0.151 E-score; with GST-ANAC055(1-171), 0.114 E-score; with GST-ATAF1 NAC domain, 0.129 E-score; in test [1] it was 0.0672 E-score. For the same sequence, the binding signal with GST-NAP(1-166) is 0.0893 E-score; with GST-NST2(1-184), 0.241 E-score; with GST-NTL8 NAC domain, 0.45 E-score; with GST-SND1(1-203) it was 0.152 E-score; with GST-VND3 NAC domain, 0.121 E-score; with GST-VND7 NAC domain, 0.215 E-score. In addition, the binding signal in the test with GST-WRKY1(266-371) worked out at 0.211 E-score.
For the sequence AATTACGT, the binding signal in the test with GST-ANAC092(1-176) was determined as 0.439 E-score; with GST-NTL6(1-168), 0.142 E-score; with GST-ANAC019 NAC domain, 0.472 E-score; with GST-ANAC055(1-171), 0.446 E-score; with GST-ATAF1 NAC domain, 0.435 E-score; in test [1], 0.421 E-score. The binding signal was determined as 0.454 E-score with GST-NAP(1-166); 0.352 E-score with GST-NST2(1-184); 0.205 E-score in the test with GST-NTL8 NAC domain; 0.42 E-score in the test with GST-SND1(1-203); 0.47 E-score in the test with GST-VND3 NAC domain; 0.46 E-score with GST-VND7 NAC domain. For the same sequence, the binding signal with GST-WRKY1(266-371) was 0.185 E-score.

Source of the values: publication PMC4081100, “A DNA-binding-site landscape and regulatory network analysis for NAC transcription factors in Arabidopsis thaliana”.
